Compound activity as filed in PubChem.
An excerpt weighted towards active compounds, which were near 4% of everything screened.
GDH-TPI counter-1: GDH-TPI coupling enzyme inhibitors, primary screen, artefact control for M. tuberculosis FBA inhibitor project, biochemical, absorbance, full deck; AID 588335, 2011; inhibition, % at 4.8 µM; 360,000 tested, 1.2% active; GDH-TPI coupled enzyme counterscreen, NADH absorbance; in the data active = inhibition above about 30%
Mtb bLac sens: beta-lactam sensitization of Mtb H37Rv, H37Rv; 330,000 tested, 0.27% active; M. tuberculosis H37Rv growth with meropenem, percent inhibition; inhibition, % at 25 µM; call rule not given here;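 note: growth measured after seven days incubation then overnight dye step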
MazEF act: activators of E. coli MazEF toxin-antitoxin RNase, primary screen, biochemical, fluorescence, uHTS. Endoribonuclease toxin MazF (Escherichia coli (strain K12)), P0AE70. FAM/BHQ RNA-DNA oligo cleavage fluorescence, 5 h. activation, % at 20 µM. 350,000 tested, 0.32% active; in the data active = activation above about 50%
FBA Mtb inh: Mtb FBA enzyme inhibitors, primary screen, biochemical, fluorescence, strain H37Rv. purified M. tuberculosis FBA, fluorescence read-out. inhibition, % at 1 µM. 360,000 tested, 2.3% active. AID 588726, 2011
Target sequence (P9WQA3 whole entry, looked up): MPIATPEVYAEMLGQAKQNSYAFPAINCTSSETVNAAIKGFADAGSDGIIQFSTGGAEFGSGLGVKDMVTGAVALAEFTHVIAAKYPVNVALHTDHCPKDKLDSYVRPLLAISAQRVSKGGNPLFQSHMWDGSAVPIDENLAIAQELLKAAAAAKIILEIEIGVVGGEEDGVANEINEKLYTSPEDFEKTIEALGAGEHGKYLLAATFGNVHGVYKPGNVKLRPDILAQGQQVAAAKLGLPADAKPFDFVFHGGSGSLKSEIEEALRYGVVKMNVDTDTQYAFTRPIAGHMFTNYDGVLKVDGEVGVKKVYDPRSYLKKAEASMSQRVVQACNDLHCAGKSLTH
CCHF vOTU inh: CCHFV vOTU protease inhibitors, primary screen, biochemical, Pep-AMC substrate, fluorescence; inhibition, % at 11.5 µM; 370,000 tested, 0.55% active; in the data active = inhibition above about 30%
Mtb FBA inh conf: M. tuberculosis aldolase blockers, biochemical, fluorescence, strain H37Rv, confirmation. shares compounds with FBA Mtb inh. purified M. tuberculosis FBA, fluorescence read-out. inhibition, % at 1 µM. 5,600 tested, 78% active. AID 651616, 2012
GDH-TPI counter-2: GDH-TPI coupling enzyme inhibitors, artefact control for M. tuberculosis FBA inhibitor project, biochemical, fluorescence, high throughput; GDH-TPI coupled enzyme counterscreen; AID 652141, 2013; 5,600 tested, 81% active; inhibition, % at 1 µM; shares compounds with FBA Mtb inh; in the data active = inhibition above about 10%
A number is an active result; n = inactive; u = inconclusive; x = not tested or not shown; + = active, no number. Cut-off read from the data, not from the text of the source, unless noted: active = inhibition above about 27%; inactive = the rest.

SMILES	GDH-TPI counter-1	Mtb bLac sens	MazEF act	FBA Mtb inh	CCHF vOTU inh	Mtb FBA inh conf	GDH-TPI counter-2
CNC(=O)c1cc2cc(OC)ccc2n1CCN(C)C	n	n	n	29	n	110	74
Cc1ccccc1OCCC(=O)Nc1ccc2c(C)cc(=O)oc2c1	n	n	n	94.9	n	183.0	153.4
CC(C)n1cnc2c(Nc3cccc(Cl)c3)nc(NCCCO)nc21	n	n	n	34	n	130	98
COC(=O)c1ccc2ccn(CC(=O)NC(C)C)c2c1	n	n	n	85.2	n	190.9	142.7
O=C(CSc1nnc(-c2ccccc2)n1-c1ccc(Cl)cc1)c1ccc(Cl)cc1	x	x	x	x	n	x	x
Cc1ccc(OCC(=O)NN2C(=O)c3ccccc3C2=O)cc1	n	n	n	n	n	x	x
Cc1cc(=O)oc2c(C)c(OC(C)C(=O)NCCCN3CCOCC3)ccc12 (stereo not given)	n	n	n	n	n	x	x
Cc1ccc(-c2nc(C3CCCN(S(=O)(=O)c4ccccc4)C3)no2)cc1 (stereo not given)	x	x	x	x	n	x	x
Cc1ccc(SCc2ccc(C(=O)NCc3cccnc3)cc2)cc1	n	n	n	n	n	x	x
COc1ccc(NC(=O)CCc2nnc3ccc(NCc4ccco4)nn23)cc1OC	n	n	n	89	n	142	118
CC(=O)c1cccc(NC(=O)Cn2cnc(S(=O)(=O)N3CCC(C)CC3)c2)c1	n	n	n	n	x	x	x
CCOC(=O)N1CCN(C(=O)c2cnn3c(C)c(Cc4ccc(C)cc4)c(C)nc23)CC1	n	n	n	34	x	115	92
CCCCCCn1c(-c2ccc(Cl)cc2Cl)csc1=Nc1ccccc1	x	x	x	x	n	x	x
C=CCN1[C@H](C)COc2cc(F)ccc2S1(=O)=O	x	x	x	x	n	x	x
CCOC(=O)c1cc2c(ccn2C)n1CC(=O)N(Cc1ccccc1)c1ccc(F)cc1	n	n	n	n	n	x	x
COc1ccc(CC(=O)Nc2ccc(-c3cn4ccccc4n3)cc2)cc1OC	n	n	n	71.3	n	n	n
Cc1oc(-c2cc(F)cc(F)c2)nc1CN1CCSCC1	n	n	n	n	n	x	x
Cc1ccc(S(=O)(=O)NCCc2cn3nc(C)c(C)nc3n2)cc1C	n	n	n	64.2	n	159.2	159.0
O=C(/C=C(\Nc1cc(Cl)c(Cl)c(Cl)c1)c1ccccc1)c1ccccc1	x	x	x	x	n	x	x
Fc1ccc(-c2cc(C(F)(F)F)n3ncnc3n2)cc1	n	n	n	85.1	n	129.8	129.4
C#CCNC(=O)C[C@@H]1C(=O)N(CCc2ccc(Cl)cc2)C2=CCCCC[C@]21C(=O)OC	x	x	x	x	n	x	x
Cc1cc(=O)n2cc(-c3ccccc3)nc2[nH]1	n	n	n	89	n	121	94
N#Cc1nc(-c2ccco2)oc1NCCCn1ccnc1	n	n	n	60	n	121	93
CCCn1c(=O)[nH]c(=O)c2c(C(=O)OCC)cc(-c3cccs3)nc21	n	n	n	88.8	n	100.1	86.9
CCOC(=O)CCC(NC(=O)c1cncc(O)c1)C(=O)OCC (stereo not given)	n	n	n	n	n	x	x
CCc1cc(=O)oc2c(C)c(OC(C)C(=O)N3CCC[C@@H]3C(=O)O)ccc12 (stereo not given in full)	n	n	n	42	n	54	61
O=C(NCc1ccc(Cl)cc1)OCCN1C(=O)CCC12CCC(c1ccccc1)CC2 (stereo not given)	x	x	x	x	n	x	x
Cc1ccc(C)c2c1c1ccccc1n2C	n	n	n	n	n	x	x
CCn1c(SC)nnc1-c1ccc(S(=O)(=O)N2CCCCC2)cc1	n	n	n	28	n	42	34
